We go through 13 compounds from PubChem BioAssay AID1224858 (National Center for Advancing Translational Sciences (NCATS), 2016).

Records with an inconclusive call do not appear. Calls of active or inactive are those of the source. The call rests on the fitted dose curve; in most records, active means well fitted inhibition curve with a large enough effect; inconclusive means small, poorly fitted or top-dose-only effect; inactive means no such curve, though single readings can be large or run the other way.

This experiment can be described thus: Confirmation assay for measurement of the activity of small molecule inhibitors on Zika virus induced Caspase-3 activity in human astrocytes. As to conditions: ZIKV-induced caspase-3/7 luminescence, 6 h; series mostly up to 46.1 µM; activity, negative = inhibition: at the top concentration. An excerpt: National Center for Advancing Translational Sciences [NCATS] Johns Hopkins University School of Medicine Florida State University Assay Overview: Increase in the Caspase-3 activity indicates an activation of apoptosis cell death pathway caused by Zika virus infection in certain types of neuronal cells including human neural progenitor cells (hNPCs), astrocytes, and astrocytoma cell line (SNB-19). This cell-based caspase-3 activity assay measures the increased caspase-3 activity in the human astrocytes after a 6-hour Zika virus infection with a luminescence readout. A decrease in the luminescence signal in this assay by small molecule treatment indicates an inhibitory effect of that small molecule on the Zika virus induced caspase-3 activity that may correlate with its effect on reduction of Zika virus caused cell death.
Assay Protocol Summary: The medium for astrocytes contains AM basal medium (ScienCell, Cat.# 1801), AGS (ScienCell, Cat.# 1801), 10% FBS, and 1% Pen/Strep. A Caspase-Glo 3/7 assay kit (catalog number G8092; Promega, Madison, WI) was used to detect caspase-3 activity induced by Zika virus infection in human cells. The reagent mixture was reconstituted as described in the protocol from the manufacturer. Polystyrene tissue culture treated and PDL coated white plates were obtained from Greiner Bio-One (Monroe, NC). Cells were seeded in 384- or 1536-well assay plates and cultured at 37 C with 5% CO2 for 16 to 20 hours. The typical cell seeding density in the 1536-well plate assay is 350 cells/well in 3 ul medium for astrocytes in tissue culture treated plates. Compounds were added to cells and incubated for one hour before addition of ZIKV solution to cells (2 FFU/cell). After incubation at 37 C with 5% CO2 for 6 hours, the reagent mixture of Caspase-Glo 3/7 assay kit was added to each well, followed by incubation at room temperature for 30 minutes. The luminescence intensity of the assay plates was measured using a ViewLux plate reader (PerkinElmer). Data were normalized by using the cell-containing wells without ZIKV as a negative control (0% induction of caspase 3/7 activity) and wells containing ZIKV infected cells (Caspase-3 activity induced) as a positive control (100% induction of caspase 3 activity). The percentage inhibitions of the increased Caspase-3 activity by small molecule inhibitors were then calculated.
As for `CC(C)[N+](C)(CCC(C(N)=O)(c1ccccc1)c1ccccc1)C(C)C`, the “activity, negative = inhibition” value was 3.8% (inactive).
Consider `O=c1c2ccccc2[se]n1-c1ccccc1`, for which the Potency was 7.74 µM (active).
On the same count and under the same terms, as for `Cc1ccc([N+](=O)[O-])[c]2c1[O][Hg]2`, the figure is 7.74 µM (active).
With `COP(=S)(OC)SCN1C(=O)c2ccccc2C1=O`, the “activity, negative = inhibition” value is 11.5% (inactive).
In the case of `CC(C)[C@H]1C(=O)N[C@H](CO)Cc2c[nH]c3cccc(c23)N1C`, the “activity, negative = inhibition” value is -6.86% (inactive).
The same measure, in the same setting: with `CC(C)N[C@@H]1CCn2c(=O)[nH]c3cccc(c32)[C@@H]1O` the figure was -6.93% (inactive).
Take `O=C(Nc1ccc(Br)cc1)c1cc(Br)cc(Br)c1O`: the Potency was 6.15 µM (active).
As for `O=C1CCC[C@@H]2[C@H]3CCCN4CCC[C@@H](CN12)[C@@H]34`, the “activity, negative = inhibition” value was -2.18% (inactive).
Consider `CC(O)CN1CCN(CC(=O)[O-])CCN(CC(=O)[O-])CCN(CC(=O)[O-])CC1.[Gd+3]` (stereo not drawn), for which the “activity, negative = inhibition” value was 16.8% (inactive).
On to `Oc1ccc([C@H]2CNCc3c2ccc(O)c3O)cc1O`, for which the “activity, negative = inhibition” value is -21.6% (inactive).
As for `O=S(=O)(CC1CS1)c1ccc(Oc2ccccc2)cc1` (stereo not drawn), the “activity, negative = inhibition” value was -16.3% (inactive).
In the case of `COC1(CS(=O)c2ccccc2)CCN(CCc2c[nH]c3ccc(F)cc23)CC1` (stereo not drawn), the “activity, negative = inhibition” value was 21.6% (inactive).
As to `O=C1C=CC[C@@H]2[C@H]3CCCN4CCC[C@@H](CN12)[C@@H]34`, the “activity, negative = inhibition” value was 6.06% (inactive).
